High-throughput results: PubChem BioAssay, National Center for Advancing Translational Sciences (NCATS)
NTMT1 inh: Primary qHTS for Inhibitors of N-terminal methyltransferase 1 (NTMT1): MTaseGlo Assay. N-terminal Xaa-Pro-Lys N-methyltransferase 1 (Homo sapiens), Q9BV86. NTMT1 MTase-Glo SAH luminescence, purified enzyme. Potency, µM (top dose mostly 114 µM), actives largely listed as inhibitors. 59,000 compounds, 2.5% hits. AID 1645870, 2021; further: nearly all actives have a fitted effect of over 65% in size
Target sequence (Q9BV86 whole entry, looked up): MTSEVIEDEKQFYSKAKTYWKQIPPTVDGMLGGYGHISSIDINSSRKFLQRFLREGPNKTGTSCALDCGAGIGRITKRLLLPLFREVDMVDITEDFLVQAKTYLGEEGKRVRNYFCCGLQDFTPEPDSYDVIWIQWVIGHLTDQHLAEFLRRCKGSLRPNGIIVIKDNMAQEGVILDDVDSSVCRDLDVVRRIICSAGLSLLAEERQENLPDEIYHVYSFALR
HTT promoter inh: Primary qHTS for Identification of Small Molecule Inhibitors of Huntingtin Promoter Activity; Potency, µM (titrated, usually from 57.5 µM), most hits filed as inhibitors; 48,000 compounds, 0.93% hits; HEK293 HTT promoter firefly luciferase reporter, 24 h; further: nearly all actives have a fitted effect of over 50% in size
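Firefly luciferase signal from promoter-reporter HEK293 cells was scaled between vehicle (0%) and zero RLU (-100%). Compounds were tested at final concentrations of up to 57.5 uM over 24 h at 37 degrees C. PTC124 at 50 uM final served as control inhibitor.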
HTT-AS act: Primary qHTS for Identification of Small Molecule Activators of Huntingtin-Antisense Promoter Activity; AID 1508624, 2021; HEK293 HTT-AS promoter firefly luciferase reporter, 24 h; response scale: percent change from vehicle, -100% = no light; Potency, µM (highest dose often 57.5 µM), usual class: activators; 48,000 compounds, 0.24% hits; further: nearly all actives have a fitted effect of over 55% in size
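HEK293 Fluc reporter, 2,500 cells/well, 24 h pre-culture; cpds up to 57.5 uM final, 24 h 37 degrees C; Dual-Glo, 10 min RT; normalized vehicle = 0%, zero RLU = -100%.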
Of the large screens only hits and unclear results are named; the others gave an inactive call. Only some compounds are listed: those with a hit (about 2.4% of all), similar ones and a draw of the others. The call rests on the fitted dose curve; in most records, active means well fitted curve in the direction sought with a large enough effect; inconclusive means small, poorly fitted or top-dose-only effect, or another doubt; inactive means no such curve, though single readings can be large; an effect the other way counts as inactive or inconclusive.

C[C@@H]1CC[C@]2(C(=O)O)CC[C@]3(C)C(=CCC4[C@]5(C)C(CC[C@]43C)C(C)(C)[C@@H](O)[C@H](O)[C@@H]5O)C2[C@]1(C)O (stereo not given in full)	none (no result: HTT promoter inh, HTT-AS act)
COC(=O)CSCc1nc(-c2ccc(C(=O)OC)cc2)oc1C	HTT promoter inh 2µM
CC[C@H]1OC(=O)[C@H](C)[C@@H](OC2C[C@@](C)(OC)[C@@H](O)[C@H](C)O2)[C@H](C)[C@@H](OC2O[C@H](C)C[C@H](NC)[C@H]2O)[C@](C)(O)C[C@@H](C)CN(C)[C@H](C)[C@@H](O)[C@]1(C)O (stereo not given in full)	none (no result: HTT promoter inh, HTT-AS act)
NNc1nncc2ccccc12	NTMT1 inh inconclusive, HTT-AS act 7.7µM
O=C(NS(=O)(=O)c1ccc(Br)s1)c1ccc(Cl)cc1Cl	none (no result: HTT promoter inh, HTT-AS act)
O=C(N/N=C/c1ccc(O)c(O)c1)c1cc2ccccc2cc1O	none (no result: HTT promoter inh, HTT-AS act)
Cn1c(=O)cc(N2CCCC(N)C2)n(Cc2cc(F)ccc2C#N)c1=O (stereo not given)	none (no result: HTT promoter inh, HTT-AS act)
O=[S+]([O-])(NCC#CCSc1nnc(-c2cccc3ccccc23)o1)c1ccc(F)cc1	none (no result: HTT promoter inh, HTT-AS act)
CC1(C)C[C@H](O)C[C@@]2(C)OC(=O)C=C12	none (no result: HTT promoter inh, HTT-AS act)
O=C(Nc1ccc(F)c(Cl)c1)C1CCCN(c2cnccn2)C1 (stereo not given)	none
CN1C(=O)c2ccccc2Sc2ccc(NC(=O)N3CCN(c4ccccc4)CC3)cc21	HTT promoter inh 25µM
Cc1cccc(NC(=O)c2sc3nc(-c4cc5ccc(O)cc5oc4=O)[nH]c(=O)c3c2C)c1	NTMT1 inh 7.1µM
CC(Nc1nc(-c2ccccc2C(F)(F)F)nc2ccccc12)c1ccc(-c2cccc(C(F)(F)F)c2)cc1 (stereo not given)	none (no result: HTT promoter inh, HTT-AS act)
CC(=O)c1cccc(NC(=O)Nc2nnc(-c3ccncc3)s2)c1	none (no result: HTT promoter inh, HTT-AS act)
CC1=C(CCC(C)O[C@@H]2O[C@H](CO)[C@@H](O)[C@H](O)[C@H]2O)C(C)(C)CC(O)C1 (stereo not given in full)	none (no result: HTT promoter inh, HTT-AS act)
C=C1C[C@@]2(O)O[C@@]3(C[C@H]2C(C)C)[C@@H](C)CC[C@@H]13	none (no result: HTT promoter inh, HTT-AS act)
CCOc1cccc2c1OC(c1ccc(F)cc1)C([N+](=O)[O-])=C2 (stereo not given)	none (no result: HTT promoter inh, HTT-AS act)
CCOc1ccccc1NC(=O)Cn1ccn(Cc2ccc(C)cc2)c(=O)c1=O	NTMT1 inh 89µM
CCCCCCCCCCCCCCCCC(C(=O)O)C(O)(CC(=O)O)C(=O)O (stereo not given)	NTMT1 inh 3.5µM
CC(C)=CCC/C(C)=C/CO[C@@H]1O[C@H](CO[C@@H]2OC[C@](O)(CO)[C@H]2O)[C@@H](O)[C@H](O)[C@H]1O	none (no result: HTT promoter inh, HTT-AS act)
C=CC(=O)N1CCC(C2CCNc3c(C(N)=O)c(-c4ccc(Oc5ccccc5)cc4)nn32)CC1 (stereo not given)	none (no result: HTT promoter inh, HTT-AS act)
Cc1cccc(-c2nc(CSCC(=O)N3CCN(c4ccccc4)CC3)c(C)o2)c1	HTT promoter inh inconclusive
COCCCNC(=O)c1cnn(-c2ccccc2Cl)c1C1CCN(C(=O)OC(C)(C)C)CC1	NTMT1 inh 89µM
Fc1cccc(CNc2nc(-c3ccccc3C(F)(F)F)nc3ccccc23)c1	none (no result: HTT promoter inh, HTT-AS act)
Cc1ccc(Nc2nn3c(=O)c4cc5c(cc4nc3s2)OCO5)cc1Cl	none
CC(C)Oc1ccc(CNC(=O)Nc2ccc3c(c2)N(C)C(=O)c2ccccc2S3)cc1	HTT promoter inh 25µM
CC(C)(C)NC(=O)[C@H]1CC[C@H]2[C@@H]3CC[C@H]4NC(=O)CC[C@]4(C)[C@H]3CC[C@]12C	none (no result: HTT promoter inh, HTT-AS act)
CC(=O)c1cccc(-n2c(CCC(=O)O)ccc2-c2ccccc2)c1	none
Cc1csc(CNc2ncnc3ccc(-c4ccc5c(ccn5C)c4)cc23)c1	none (no result: HTT promoter inh, HTT-AS act)
CC(C)C1CCC(C(=O)Nc2ccc(S(=O)(=O)Nc3nccs3)cc2)CC1 (stereo not given)	none (no result: HTT promoter inh, HTT-AS act)
COc1ccc(-c2nc(CSCC(=O)N3CCN(c4cccc(C)c4C)CC3)c(C)o2)cc1OC	HTT promoter inh 13µM
COc1ccc(-c2nc(CSCC(=O)N3CCN(c4cc(Cl)ccc4C)CC3)c(C)o2)cc1	HTT promoter inh 13µM
CN1CCN(c2nc(-c3ccc(C(=O)NC4(C(=O)NCC#N)CCCCC4)cc3)cs2)CC1	none (no result: HTT promoter inh, HTT-AS act)
N#Cc1c(-c2ccc3c(c2)OCO3)no[n+]1[O-]	none (no result: HTT promoter inh, HTT-AS act)
Nc1c2ccccc2nc2ccccc12	HTT promoter inh inconclusive
COc1cc(Nc2nc3c(s2)CCCC3c2ccc(F)cc2)ccc1-n1cnc(C)c1 (stereo not given)	none (no result: HTT promoter inh, HTT-AS act)
Cc1cc(C(=O)Nc2cc(Nc3ccc4c(/C=C/c5ccccn5)n[nH]c4c3)ccc2F)n(C)n1	none (no result: HTT promoter inh, HTT-AS act)
Fc1cccc(CNc2ncnc3ccc(-c4cccnc4)cc23)c1	none (no result: HTT promoter inh, HTT-AS act)
CN1CCN(CCCNc2ncc(Cl)c(-c3cc4c(C(=O)NC5CC5)cccc4s3)n2)CC1	NTMT1 inh 79µM (no result: HTT promoter inh, HTT-AS act)
COc1cccc(C(=O)Nc2ccc(-n3nncc3-c3ccccc3)cc2)c1OC	NTMT1 inh 56µM
COc1cc2[nH]c(=O)n(Cc3ccc(C(=O)N4CCN(c5ccc(Cl)cc5)CC4)cc3)c(=O)c2cc1OC	HTT promoter inh 14µM
Cc1ccc(Cl)cc1N1CCN(C(=O)C2CCCN(Cc3nc(-c4cccc(Cl)c4)oc3C)C2)CC1 (stereo not given)	HTT promoter inh 35µM
COc1ccc(C2C(C(=O)O)C(C(=O)O)C2c2ccc(OC)cc2O[C@@H]2O[C@H](CO)[C@@H](O)[C@H](O)[C@H]2O)c(O[C@@H]2O[C@H](CO)[C@@H](O)[C@H](O)[C@H]2O)c1 (stereo not given in full)	none (no result: HTT promoter inh, HTT-AS act)
CC(=O)Nc1sc2c(c1-c1ccc3c(c1)OCO3)CCNC2	none (no result: HTT promoter inh, HTT-AS act)
CCOc1ccc(-c2nc(CSCC(=O)N3CCN(c4cccc(C(F)(F)F)c4)CC3)c(C)o2)cc1	HTT promoter inh 16µM
COC(=O)c1cc(OC)c(O[C@@H]2O[C@@H](C)[C@H](O)[C@@H](O)[C@H]2O)c(OC)c1	none (no result: HTT promoter inh, HTT-AS act)
O=C1/C(=C/c2ccc(O)c(O)c2)Oc2ccccc21	NTMT1 inh 28µM (no result: HTT promoter inh, HTT-AS act)
CC(C)c1ccccc1-c1nccc(NCc2ccc(-c3ccnc(C(F)(F)F)c3)cc2)n1	none (no result: HTT promoter inh, HTT-AS act)
Cc1ccc(-c2ccc(CCC(=O)O)n2-c2cccc(O)c2)cc1	NTMT1 inh 79µM
Cc1cc(C)c(Nc2nn3c(=O)c4cc5c(cc4nc3s2)OCO5)c(C)c1	NTMT1 inh 45µM
Cc1cc(NC(=O)Nc2nnc(C3CCCCC3)s2)ccc1F	none (no result: HTT promoter inh, HTT-AS act)
C[C@@]1(C(=O)O)CCC[C@@]2(C)C3=CC[C@H]4C[C@@]3(CC[C@H]12)CC4(O)CO (stereo not given in full)	none (no result: HTT promoter inh, HTT-AS act)
Cc1cn(C[C@H](N)C(=O)O)c(=O)n(Cc2ccsc2C(=O)O)c1=O	none (no result: HTT promoter inh, HTT-AS act)
CC(C)C(CO)Nc1nc(Nc2ccc(C(=O)O)c(Cl)c2)c2ncn(C(C)C)c2n1 (stereo not given)	none (no result: HTT promoter inh, HTT-AS act)
COc1cc(OCc2cccc(-c3ccccc3)c2C)cc(OC)c1CN1CCCC[C@H]1C(=O)O	none (no result: HTT promoter inh, HTT-AS act)
COc1ccc(CCN2CCC(CNC(=O)c3cnn(-c4ccccc4)c3C3CCN(C(=O)OC(C)(C)C)CC3)CC2)cc1	NTMT1 inh inconclusive
COc1ccc(CCN2CCC(CNC(=O)c3cnn(-c4cccc(Cl)c4)c3C3CCN(C(=O)OC(C)(C)C)CC3)CC2)cc1	NTMT1 inh 79µM
CCCCNC(=O)Nc1ccc2c(c1)N(C)C(=O)c1ccccc1S2	NTMT1 inh 89µM, HTT promoter inh inconclusive
CC1(C)CC[C@]2(C(=O)O[C@@H]3O[C@H](CO)[C@@H](O)[C@H](O)[C@H]3O)CC[C@]3(C)C(=CCC4[C@@]5(C)C[C@@H](O)[C@H](O)C(CO)(CO)C5CC[C@]43C)C2[C@@H]1O (stereo not given in full)	none (no result: HTT promoter inh, HTT-AS act)
